Only some compounds are listed: those with a hit (about 2.1% of all), similar ones and a draw of the others.
Ba/F3 V617F tox: reduce viability of Ba/F3 cells dependent on JAK2V617F; Ba/F3 EpoR-JAK2V617F viability, ATP luminescence; inhibition, % at 5.6 µM; 220,000 compounds, 1.1% hits; AID 1446;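 active = inhibition above the campaign mean plus 3 SD over all tested compounds, cut at about 24% in these data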;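 note: cytokine-independent growth of Ba/F3 cells driven by EpoR plus mutant JAK2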
IEC-6 tox: counter-screen for KLF5 inhibitors: cytotoxicity in IEC-6 cells. IEC-6 cytotoxicity, luminescence viability. inhibition, % at 5 µM. 290,000 compounds, 0.78% hits; in the data active = inhibition above about 22%
aSyn UTR inh: MLPCN primary screen, SNCA 5' untranslated region. alpha-synuclein 5'UTR reporter, inhibitor activity. inhibition, % (tested at 7.5 µM). 300,000 compounds, 0.82% hits. AID 1813; in the data active = inhibition above about 60%;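 note: H4 neuroglioblastoma cells stably carrying SNCA 5'UTR luciferase fusion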
KLF5 inhibitor: suppresses KLF5 promoter-driven expression. DLD-1 KLF5 promoter-luciferase reporter, luminescence. inhibition, % at 5 µM. AID 1700. 290,000 compounds, 0.23% hits;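 active = inhibition above a per-plate limit of that plate's mean compound inhibition plus 3 SD, cut at about 60% in these data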;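 note: higher means less KLF5 promoter-driven luciferase light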
BaF3 tox: reduces parental Ba/F3 cell viability, JAK2V617F counter-screen; CellTiter-Glo ATP luminescence; inhibition, % at 5.6 µM; 220,000 compounds, 1.1% hits; AID 1486;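 active = inhibition above a per-campaign cutoff, the mean inhibition of all tested compounds plus 3 SD, cut at about 27% in these data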
APP transl inh: APP translation inhibition. SH-SY5Y APP 5'UTR-luciferase reporter, luminescence. inhibition, % at 2 µM. 190,000 compounds, 0.82% hits. AID 1285;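 active = inhibition above a set limit, derived from the sample mean plus 3 SD, cut at about 45% in these data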
Of the large screens only hits and unclear results are named; the others gave an inactive call.

C=CCNC(=O)CN1N=C(c2ccc(C)cc2)CCC1=O	none (no result: Ba/F3 V617F tox, BaF3 tox, APP transl inh)
Cc1ccc(NC(=O)N2CCc3ccccc32)cc1	none
O=[N+]([O-])/C=C/c1cn(Cc2ccc(Cl)cc2)c2ccccc12	aSyn UTR inh 65
CCN(CC)CCOC(=O)CCc1cccc2ccccc12	none
CCOc1cccc(-c2c(C(=O)N/N=C(\C)c3ccncc3)nnn2-c2nonc2N)c1	none (no result: Ba/F3 V617F tox, BaF3 tox, APP transl inh)
CC(=O)Nc1ccc(NS(=O)(=O)c2ccc(-c3cnc(C4CC4)o3)cc2)cc1	none (no result: Ba/F3 V617F tox, BaF3 tox, APP transl inh)
N#CC1=C2SCN(c3ccccc3)CN2C(=O)CC1c1cccs1 (centres undefined)	none
O=C(NC(c1ccc(Cl)cc1)c1cc(Cl)c2cccnc2c1O)c1cccnc1 (centres undefined)	aSyn UTR inh 98, APP transl inh 79
Cc1cccc(N2CC(O)(c3cccs3)[N+]3=C2CCCC3)c1C (centres undefined)	Ba/F3 V617F tox 24, BaF3 tox 36
OCC(O)C1OC(Nc2ccc(Cl)cc2)C(O)C1O (centres undefined)	none (no result: APP transl inh)
CCc1ccc(N2CC(O)(c3cccs3)[N+]3=C2SCCC3)cc1 (centres undefined)	Ba/F3 V617F tox 52, BaF3 tox 57 (no result: aSyn UTR inh)
CN(C)CCCN(C(=O)c1cc(-c2cccs2)nc2ccccc12)c1nc2ccc(F)cc2s1	aSyn UTR inh 99 (no result: Ba/F3 V617F tox, BaF3 tox, APP transl inh)
O=C(c1ccccc1Sc1ccccc1[N+](=O)[O-])N1CCCCC1	none
COc1ccc2[nH]c(C(=O)N/N=C/c3ccccc3OC)cc2c1	none (no result: Ba/F3 V617F tox, BaF3 tox, APP transl inh)
Cc1ccc(-n2c(-c3ccccc3)c[n+]3c2CCc2ccccc2-3)c(C)c1	Ba/F3 V617F tox 100, IEC-6 tox 27, BaF3 tox 81 (no result: aSyn UTR inh)
O=c1c2sc(-c3ccccc3)cc2nc2n1CCC2	aSyn UTR inh 82.4
CC12CN3CC(C)(CN(C1)C3c1ccc(F)cc1)C2 (centres undefined)	none
Cc1nc2c(-c3ccccc3)c(C)nn2c(C)c1CCC(=O)O	none
CCCCN(Cc1ccccc1)S(=O)(=O)c1ccc2[nH]c(=O)oc2c1	APP transl inh 48.9
O=C(Cc1ccc(-c2ccccc2)cc1)NCc1ccccc1	Ba/F3 V617F tox 81, IEC-6 tox 78, aSyn UTR inh 104, BaF3 tox 81, APP transl inh 93
CN1CCN(CC(=O)Nc2nc3c(s2)CCCC3)CC1	none (no result: APP transl inh)
CS(=O)(=O)c1ccc(Sc2nc3ccccc3s2)c([N+](=O)[O-])c1	Ba/F3 V617F tox 66, BaF3 tox 45
CN1CCN(C(c2ccc(Cl)cc2)c2cc(Cl)c3cccnc3c2O)CC1 (centres undefined)	aSyn UTR inh 77 (no result: Ba/F3 V617F tox, BaF3 tox, APP transl inh)
O=C(O)C1Cc2ccccc2CN1C(=O)c1ccco1 (centres undefined)	none (no result: Ba/F3 V617F tox, BaF3 tox, APP transl inh)
COc1cc(-c2onc3ccc(Br)cc23)cc(OC)c1OC	Ba/F3 V617F tox 69, aSyn UTR inh 66, BaF3 tox 79, APP transl inh 73
c1cn(CCCNC2CCCCCCC2)cn1	none (no result: Ba/F3 V617F tox, IEC-6 tox, KLF5 inhibitor, BaF3 tox, APP transl inh)
Cc1cccc(NC(=O)CN2C(=O)N/C(=C/c3cc(C)n(-c4cccnc4)c3C)C2=O)c1	none
C#CCOCCOCCOCCNc1nc(N2CCN(C(=O)CCCCCCCCCCNC(=O)[C@H](CCCCN)n3cc(C[C@@H](C)CC)nn3)CC2)nc(N2CCN(C(=O)CCCCCCCCCCNC(=O)[C@H](CCCCN)n3cc(C[C@@H](C)CC)nn3)CC2)n1	aSyn UTR inh 107 (no result: Ba/F3 V617F tox, IEC-6 tox, KLF5 inhibitor, BaF3 tox, APP transl inh)
CCOC(=O)CS(=O)(=O)c1nc(-c2ccc(F)cc2)cc(C(F)(F)F)n1	APP transl inh 60.7
O=C1NCCc2c1[nH]c1ccc([N+](=O)[O-])cc21	aSyn UTR inh 70
COc1ccc2nc(N=Nc3c(O)ccc4ccccc34)sc2c1	APP transl inh 69
O=[N+]([O-])c1ccc(N2CCN(c3ccccn3)CC2)c(Cl)c1	none (no result: Ba/F3 V617F tox, BaF3 tox, APP transl inh)
OCC1OC(n2nc3ccccc3n2)C(O)C(O)C1O (centres undefined)	BaF3 tox 27.6
COCc1cc(=O)n2[nH]cc(-c3ccsc3)c2n1	none (no result: Ba/F3 V617F tox, BaF3 tox, APP transl inh)
Fc1ccc(NC(=S)N2CCOCC2)c(F)c1	none (no result: Ba/F3 V617F tox, BaF3 tox, APP transl inh)
Oc1ccc(CNc2ccc(F)cc2)c2cccnc12	aSyn UTR inh 75.6
Nc1ccc(OC(=O)Nc2ccc(O)cc2)cc1	aSyn UTR inh 91 (no result: APP transl inh)
